# Compound activity (PubChem BioAssay)
# TDP1 cell CPT: qHTS for Inhibitors of human tyrosyl-DNA phosphodiesterase 1 (TDP1): qHTS in cells in presence of CPT; 420,000 compounds, 12% hits; Potency, µM (series often up to 46.2 µM), for inactives: at the highest dose activity change, negative = growth inhibition, most hits filed as inhibitors; chicken DT40 Tdp1-/-;hTDP1 cells + 20 nM CPT, ATP luminescence, 48 h; also: potency is read from the fitted curve at half-maximal effect; nearly all actives have a fitted effect of over 55% in size
#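 Cell growth measured by CellTiter-Glo luminescence after a minimum 48 h, 37 C compound exposure with 20 nM CPT in Tdp1-knockout DT40 cells stably expressing hTDP1, seeded 400/well; qHTS titration format.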
# Giardia kill: Small Molecules that selectively kill Giardia lamblia: qHTS; 340,000 compounds, 0.15% hits; Giardia lamblia trophozoite viability; activity change, % at 7.66 µM, hits read low; in the data active = activity change below about -80%; inconclusive = between about -30% and that limit;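 also: parasites exposed to compound for two days anaerobically before the ATP read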
#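 Giardia trophozoites, 100 cells per well, were exposed to compounds for 48 hrs at 37 deg C under anaerobic conditions; viability was then read as ATP content by bioluminescence after 15-30 min at room temperature.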
# ELG1 DNA repair: qHTS screen for small molecules that inhibit ELG1-dependent DNA repair in human embryonic kidney (HEK293T) cells expressing luciferase-tagged ELG1; HEK293T ELG1-luciferase reporter, luminescence, 16 h; DNA damage induced by 5-fluorouridine; Potency, µM (top dose mostly 46.1 µM), inactives show at the highest dose activity change, negative = inhibition, hits mostly inhibitors; 330,000 compounds, 2.3% hits; also: potency is read from the fitted curve at half-maximal effect; nearly all actives have a fitted effect of over 55% in size
#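 Step one: seed 2,000 cells per well. Step two: pin-transfer compound or DMSO alongside 5-fluorouridine. Step three: incubate 16 hr, 37 °C, 5% CO2. Step four: add ONE-Glo, wait 30 min, read luminescence.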
# TDP1 block: qHTS Assay for Inhibitors of Tyrosyl-DNA Phosphodiesterase (TDP1); 350,000 compounds, 0.28% hits; AID 485290, 2010; Potency, µM (series often up to 130 µM), for the others: at the top dose activity change, negative = inhibition, actives largely listed as inhibitors; recombinant TDP1, AlphaScreen DNA substrate cleavage; also: potency is read from the fitted curve at half-maximal effect; nearly all actives have a fitted effect of over 40% in size
# Target sequence (Q9NUW8 whole entry, looked up): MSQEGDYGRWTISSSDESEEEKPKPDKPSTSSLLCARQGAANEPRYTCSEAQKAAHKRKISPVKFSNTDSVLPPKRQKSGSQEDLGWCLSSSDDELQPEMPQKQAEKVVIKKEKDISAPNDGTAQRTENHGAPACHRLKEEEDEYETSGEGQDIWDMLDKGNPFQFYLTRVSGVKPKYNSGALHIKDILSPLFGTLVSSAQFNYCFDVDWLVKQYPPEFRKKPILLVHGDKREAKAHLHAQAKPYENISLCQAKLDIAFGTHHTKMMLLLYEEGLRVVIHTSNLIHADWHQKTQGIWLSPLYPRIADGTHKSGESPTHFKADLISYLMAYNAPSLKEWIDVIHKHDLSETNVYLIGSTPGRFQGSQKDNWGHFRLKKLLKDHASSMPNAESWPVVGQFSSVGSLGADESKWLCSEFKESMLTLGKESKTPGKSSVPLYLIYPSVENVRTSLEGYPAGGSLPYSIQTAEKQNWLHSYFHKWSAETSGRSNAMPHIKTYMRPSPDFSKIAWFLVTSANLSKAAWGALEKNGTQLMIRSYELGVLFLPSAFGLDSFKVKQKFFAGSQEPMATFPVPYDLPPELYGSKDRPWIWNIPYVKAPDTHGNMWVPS
#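 E. coli-derived human Tdp1, 1 nM final. Cpd preinc 15 min RT; substrate 15 nM final, 5 min RT; AS bead mix 10 ug/ml final, 10 min RT. Signal loss = tyrosine-FITC cleavage. No-enzyme wells = max signal.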
# IL1B secr inh: qHTS for Inhibitors of Inflammasome Signaling: IL-1-beta AlphaLISA Primary Screen; 360,000 compounds, 4.7% hits; THP-1 LPS/ATP IL-1B secretion, AlphaLISA, 16 h; active compounds read low; activity change, % at 57.5 µM; in the data active = activity change below about -50%; inconclusive = mostly about -30% to -49%
#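 THP-1 cells pretreated 1 hr with compounds (up to 57.5 uM final), then stimulated with LPS (250 ng/mL final) plus ATP (1.25 mM final); secreted IL-1B measured by AlphaLISA after 16 hr, decreased signal indicating inhibition.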
# DT40 TDP1 no CPT: qHTS for Inhibitors of human tyrosyl-DNA phosphodiesterase 1 (TDP1): qHTS in cells in absence of CPT; DT40 Tdp1-/- hTDP1 cells, no CPT, ATP luminescence, 48 h; Potency, µM (doses to about 46.2 µM), inactives show top-dose activity change, negative = growth inhibition, most hits filed as inhibitors; 420,000 compounds, 15% hits; AID 686978, 2013; also: potency is read from the fitted curve at half-maximal effect; nearly all actives have a fitted effect of over 55% in size
#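 Chicken DT40 Tdp1-/- cells stably complemented with human TDP1 were seeded at 400 cells/well with DMSO in place of 20 nM camptothecin. After compound pinning, cells grew at least 48 hr at 37 °C; viability read by CellTiter-Glo luminescence.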
# Starred values were filed as active, the others as inactive; ? = inconclusive; · = no result shown; [ ] = another dose, or the depositor's remark. Shown are actives, neighbours in structure and some others; about 19% of the full set was active somewhere. Unless noted, calls follow the shape of the dose curve; as a rule, active = well fitted curve in the direction sought with a large enough effect; inconclusive = small, poorly fitted or top-dose-only effect, or another doubt; inactive = no such curve, though single readings can be large; an effect the other way counts as inactive or inconclusive. % is scaled to controls: 0 for no effect and ±100 for the full control effect.
SMILES,TDP1 cell CPT,Giardia kill,ELG1 DNA repair,TDP1 block,IL1B secr inh,DT40 TDP1 no CPT
O=C(NCCc1c[nH]c2ccccc12)C(=O)NCC(c1ccco1)N1CCN(c2ccccc2F)CC1 (centres undefined),?,10,?,6%,-2,23µM*
CS(=O)(=O)c1ccc(C(=O)N(Cc2ccccc2)c2ccccc2)cc1,?,25,2%,1%,11,?
COc1cc(NC(=O)c2cccc3c(-c4cnn(C)c4)coc23)cc(OC)c1OC,4.6µM*,·,·,·,-75*,3.3µM*
CNC(=S)N(Cc1ccc(Cl)cc1)Cc1cccs1,?,8,-4%,-3%,·,16µM*
CC(C)Cc1nn2c(=O)cc(COC(=O)c3cccc(NC(=O)CCc4ccccc4)c3)nc2s1,-18%,·,·,6%,·,-9%
Cc1ccc(NC(=O)CN(C)C(=O)COc2ccc(C(=O)c3ccc(F)cc3)cc2)cc1,-29%,-24,?,3%,-23,21µM*
Nc1ccccc1C(=O)C[C@@H](N)C(=O)O,·,·,·,-2%,·,·
CCOc1ccc(-c2cc3c(=O)n(Cc4nc(-c5ccc(OC)cc5OC)oc4C)ccn3n2)cc1Cl,-8%,·,·,1%,·,4%
COC(=O)[C@]12CCCCC=C1N(Cc1ccc(Cl)cc1Cl)C(=O)[C@H](CC(=O)NCc1cccc(C(F)(F)F)c1)C2,?,·,·,·,-4,?
Cc1ccc(S(=O)(=O)N2CCSCCSCCSCCSCC2)cc1,-9%,9,·,·,-7,?
COc1cc2oc(=O)cc(-c3ccc(-c4ccc(O)cc4)cc3)c2c(OC)c1OC,?,11,?,1%[56.1 µM],-14,18µM*
Cc1ccc(-c2nc3ccc(Br)cn3c2CC(C)(C)C)cc1,?,·,·,·,4,12µM*
O=C(ONC1=NCCCCC1)c1c(F)cccc1F,16µM*,11,?,12%,-8,?
CCN1C(=O)/C(=C/c2ccc(C)s2)SC1=Nc1ccc(OC)cc1,9.2µM*,-2,-18%,2%,-15,9.2µM*
CCCc1nnc2n1N=C(c1ccc(C)cc1)CS2,?,-11,5%,6%,43,?
CC(=O)n1cc([C@@H]2C=C(C(=O)O)O[C@H](OCc3ccc(CO)cc3)C2)c2ccccc21,-1%,-1,19%,8%,13,-3%
COc1ccc(C(=O)Nc2ccccc2C(=O)NC(Cc2ccc(O)cc2)C(=O)NNC(=O)c2ccncc2)cc1 (centres undefined),2%,-25,12%,2%,-28,-4%
CCCCN(C)C(=O)c1cn(-c2cccc(OC)c2)c(=O)c2ccccc12,-2%,10,13%,·,18,6%
COc1cccc(NC(=O)Nc2nnc(Cc3ccccc3F)s2)c1,?,11,-1%,·,17,23µM*
O=C(Cn1c2ccccc2c(=O)c2ccccc21)N/N=C/c1cc([N+](=O)[O-])ccc1N1CCCCC1,?,7,-2%,1%,-1,?
Cc1nn(C)c2c1c(C(F)(F)F)cc(=O)n2C(C)C(=O)NCc1ccccc1Cl (centres undefined),-15%,·,·,7%,·,-5%
CC(=O)c1c(O)cc(O)c(C(C)=O)c1O,21µM*,17,?,·,39,?
O=C(CCCN1C(=O)/C(=C/c2cccc(Br)c2)SC1=S)Nc1cccnc1,?,-6,9.2µM*,1%,-90*,16µM*
CC(=O)NCCNc1nc2c(-c3ccccc3)nnn2c2ccccc12,?,6,1%,·,28,8.2µM*
CCOCCCn1c(SCC(=O)Nc2ccc(F)cc2)nc2c(sc3ccccc32)c1=O,-30%,·,·,2%,·,-18%
SMILES,TDP1 cell CPT,Giardia kill,ELG1 DNA repair,TDP1 block,IL1B secr inh,DT40 TDP1 no CPT
O=C1COc2ccc(C(=O)CSc3nnc(Cc4ccccc4)o3)cc2N1,-5%,6,1%,·,19,4%
Cc1sc(N/N=C/c2cccs2)nc1-c1ccccc1,?,10,?,3%,0,18µM*
Cc1[nH]nc2c1C(c1ccc(F)cc1)C(C#N)=C(N)O2 (centres undefined),-1%,19,7%,0%,-28,3%
CCN1CCOC(=O)C1CC(=O)Nc1cccc(OC)c1 (centres undefined),5.2µM*,·,·,6%,·,21µM*
COc1ccc(/C=N/Nc2nc(-c3cccnc3)nc3ccccc23)cc1OC,16µM*,2,6.5µM*,7%,-52*,3.7µM*
Cc1cccn2c(=O)c(C=O)c(N3CCSCC3)nc12,-27%,-3,-12%,·,-50*,-17%
C=CCOc1ccc(C2/C(=C(/O)c3ccc(OC)cc3)C(=O)C(=O)N2CCN2CCNCC2)cc1 (centres undefined),21%,6,0%,·,-2,0%
CC(C)CN1CC2(CCN(C(=O)c3csnn3)CC2)C1,5%,·,·,·,·,-5%
CCN1CCN(c2ccc(S(=O)(=O)N3CCCCC3)cc2NC(=O)c2ccc(C)c(C)c2)CC1,?,-1,·,·,-10,23µM*
CCc1cccc(NC(=O)CN(C)S(=O)(=O)c2cccc3cccnc23)c1,16µM*,-9,?,-4%,-23,16µM*
COc1ccc(-c2nc3cc(C(C)C)ccc3o2)cc1NC(=O)COc1ccc(C)cc1C,6.5µM*,·,·,4%,·,?
CN(C(=O)c1cccc(NC(=O)Cc2cccc(NC(=O)C3CCN(C(=O)C4CCCC4)CC3)c2)c1)C1CC1,-20%,9,·,·,-19,-28%
Cc1ccc(N/C=C(\C2OC(=O)c3ccccc32)[N+](=O)[O-])c(C)c1 (centres undefined),1%,-3,?,9%,-77*,-30%
COc1ccc(/C=N/Nc2nc3ccccc3[nH]2)c(OC)c1OC,?,-9,?,9%,-2,?
CCOC(=O)Cn1nc(/C=C/c2ccc(OC)cc2)ccc1=O,-19%,3,·,·,-29,-27%
CN1/C(=C\C(=O)Nc2cccnc2)c2ccccc2CC1(C)C,18µM*,-13,-13%,-1%,6,10µM*
CCN(CC)C(=O)N1c2ccccc2Sc2ccccc21,?,-6,7%,·,7,?
CS(=O)(=O)c1nc(S(=O)(=O)c2ccc(Cl)cc2)c(N2CCC(C(N)=O)CC2)s1,?,-2,-22%,3%,-79*,?
Cc1ccccc1OCC(=O)N(Cc1nnc(-c2ccc(Cl)cc2)o1)C(C)C,?,-17,-20%,-5%,-14,15µM*
